# Giardia FBPA inh-1 – Giardia lamblia aldolase inhibition. A8B2U2. purified Giardia FBPA. Potency, µM (highest dose often 59.6 µM), without a hit: top-dose activity, negative = inhibition, most hits filed as inhibitors. 290,000 compounds, 0.71% hits; further: nearly all actives have a fitted effect of over 55% in size
# Target sequence (A8B2U2 whole entry, looked up): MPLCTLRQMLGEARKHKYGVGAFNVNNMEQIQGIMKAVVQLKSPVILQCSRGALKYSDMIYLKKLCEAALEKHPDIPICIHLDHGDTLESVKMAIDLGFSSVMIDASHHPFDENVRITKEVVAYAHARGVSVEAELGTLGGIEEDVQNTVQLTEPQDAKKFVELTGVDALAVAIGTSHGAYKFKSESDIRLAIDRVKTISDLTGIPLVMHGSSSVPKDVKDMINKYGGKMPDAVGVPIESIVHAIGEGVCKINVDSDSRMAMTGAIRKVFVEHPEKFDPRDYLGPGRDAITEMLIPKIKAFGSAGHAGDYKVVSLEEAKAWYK
#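 40 nM FBPA preincubated 10 min at RT with compound (up to 57.5 uM final), then substrate plus GAPDH/TPI/NAD/arsenate coupling and diaphorase/resazurin added. Fluorescence read after 20 min at RT, 525/598 nm.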
# Sm TGR inh – S. mansoni TGR enzyme inhibition; Q962Y6; purified TGR, DTNB reduction, TNB absorbance 405 nm; Potency, µM (doses to about 114 µM), inactives show top-dose activity change, negative = inhibition, actives largely listed as inhibitors; 360,000 compounds, 3% hits; AID 485364; further: nearly all actives have a fitted effect of over 60% in size
#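 First, TGR (20 nM dispensed) and NADPH were mixed with compound. Second, a 15 min room-temperature incubation followed. Third, further NADPH and then DTNB were added to start the reaction. Finally, TNB absorbance was monitored kinetically.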
# AmpC detergent – inhibitors of E. coli AmpC beta-lactamase with detergent | P00811 | Potency, µM (top dose mostly 114 µM), without a hit: top-dose activity change, negative = inhibition, actives largely listed as inhibitors | AmpC hydrolysis of nitrocefin, absorbance 480 nm, 0.01% Triton | 370,000 compounds, 0.041% hits;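 further: 0% = no-compound wells and -100% = no-enzyme wells; nearly all actives have a fitted effect of over 25% in size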
#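 AmpC (5.3 nM in the dispensed reagent) in 20 mM phosphate pH 7.0 with 0.01% (detergent screen) or 0.0001% Triton X-100 was preincubated with compounds for 15 min at room temperature. Nitrocefin was then added from an 800 uM solution, and hydrolysis was followed at 480 nm.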
# AmpC inh no detg – inhibitors of E. coli AmpC beta-lactamase without detergent; AID 485341; 330,000 compounds, 0.52% hits; P00811; AmpC nitrocefin hydrolysis, absorbance 480 nm, 0.0001% Triton; Potency, µM (highest dose often 57.1 µM), without a hit: at the top dose activity change, negative = inhibition, hits mostly inhibitors;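 further: plate controls were no compound for no effect and no enzyme for full effect; nearly all actives have a fitted effect of over 20% in size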
#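 AmpC (5.3 nM in the dispensed reagent) in 20 mM phosphate pH 7.0 with 0.01% (detergent screen) or 0.0001% Triton X-100 was preincubated with compounds for 15 min at room temperature. Nitrocefin was then added from an 800 uM solution, and hydrolysis was followed at 480 nm.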
# Giardia growth – Giardia lamblia growth inhibition | Giardia lamblia trophozoite growth inhibition | Potency, µM (doses to about 57.5 µM), for the others: at the highest dose activity change, negative = inhibition, most hits filed as inhibitors | AID 2785 | 1,500 compounds, 5% hits | shares compounds with Giardia FBPA inh-1;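 further: trophozoites exposed to compound for 48 h at 37 °C; nearly all actives have a fitted effect of over 70% in size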
# Mammal cell tox – counter-screen for Giardia aldolase inhibitors: mammalian cell toxicity; shares compounds with Giardia FBPA inh-1; mammalian cell viability counter-screen, qHTS; Potency, µM (doses to about 57.5 µM), for inactives: at the highest dose viability change, negative = toxicity, most hits filed as inhibitors; 1,500 compounds, 4% hits;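 further: Chinese hamster ovary cells used as mammalian cytotoxicity surrogate; viability measured as cellular ATP by luminescence; compound exposure lasted 48 h before reading; nearly all actives have a fitted effect of over 60% in size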
# Giardia FBPA inh-2 – confirmation of Giardia fructose-bisphosphate aldolase inhibitors; Potency, µM (titrated, usually from 57.5 µM), for the others: top-dose activity change, negative = inhibition, usual class: inhibitors; shares compounds with Giardia FBPA inh-1; 1,500 compounds, 5% hits; AID 2787; purified Giardia aldolase enzyme activity, qHTS; further: nearly all actives have a fitted effect of over 45% in size
# Rabbit FBPA inh – rabbit FBP aldolase inhibition by Giardia aldolase hits; AID 2794; Rabbit muscle FBPA enzyme inhibition, selectivity counter-screen; 1,500 compounds, 4% hits; Potency, µM (highest dose often 57.5 µM), for the others: top-dose activity, negative = inhibition, most hits filed as inhibitors; shares compounds with Giardia FBPA inh-1; further: nearly all actives have a fitted effect of over 60% in size
# Target sequence (P00883 whole entry, looked up): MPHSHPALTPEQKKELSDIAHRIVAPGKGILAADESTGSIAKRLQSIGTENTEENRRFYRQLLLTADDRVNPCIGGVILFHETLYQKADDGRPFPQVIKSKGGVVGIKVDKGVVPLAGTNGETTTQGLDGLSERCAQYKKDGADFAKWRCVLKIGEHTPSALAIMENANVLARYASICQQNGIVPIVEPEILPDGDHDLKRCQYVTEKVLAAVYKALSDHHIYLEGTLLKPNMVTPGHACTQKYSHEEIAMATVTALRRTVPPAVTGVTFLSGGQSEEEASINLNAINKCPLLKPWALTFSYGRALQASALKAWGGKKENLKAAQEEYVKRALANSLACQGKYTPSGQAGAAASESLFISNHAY
# GAPDH counter – GAPDH inhibition flagged for Giardia aldolase hits | shares compounds with Giardia FBPA inh-1 | AID 2795 | Potency, µM (series often up to 57.5 µM), for inactives: at the top dose activity change, negative = inhibition, most hits filed as inhibitors | GAPDH coupling enzyme counterscreen, biochemical, qHTS | 1,500 compounds, 6% hits; further: nearly all actives have a fitted effect of over 55% in size
# * marks the source's active call; other numbers are inactive results; ? = inconclusive; nt = not tested or not shown; ! = not confirmed by another sample; [ ] = dose if it differs, or a comment. Only some compounds are listed: those with a hit (about 3.6% of all), similar ones and a draw of the others. The call rests on the fitted dose curve; in most records, active means well fitted curve in the direction sought with a large enough effect; inconclusive means small, poorly fitted or top-dose-only effect, or another doubt; inactive means no such curve, though single readings can be large; an effect the other way counts as inactive or inconclusive. Unless noted, on the % scale 0 is the no-effect control and ±100 the full control effect; potency means the concentration at half of the fitted maximal effect.
SMILES,Giardia FBPA inh-1,Sm TGR inh,AmpC detergent,AmpC inh no detg,Giardia growth,Mammal cell tox,Giardia FBPA inh-2,Rabbit FBPA inh,GAPDH counter
CCn1c(SCC(=O)c2ccc(O)c(O)c2)nnc1-c1ccccc1OC,3.2µM*,-12%,-10%,-22%,?,-1%,-24%,-18%,0%
Cc1ccccc1C(=O)Nc1nnc(-c2cccnc2)o1,16µM*,8%,6%,-21%,?,6%,7%,0%,7%
CCOC(=O)N1CCN(C(=S)NC(=O)c2ccc(F)c(F)c2)CC1,16µM*,-29%,3%,2%,59%,-15%,2%,6%,10%
O=C(O)c1cc(Br)ccn1,16µM*,10%,5%,-35%,-8%[10.4 µM],9%,1%,0%,4%
CSc1ccc(CN(C)CCc2ccccn2)cc1,14µM*,5%,-4%,-2%,-9%[10.4 µM],3%,1%,0%,5%
CC(C(=O)Nc1ccccc1F)N1CCN(C)CC1 (stereo unspecified),16µM*,-30%,1%,-5%,9%,9%,4%,4%,13%
CC(C)c1cccc(C(C)C)c1NC(=O)COC(=O)c1ccc(OCC(=O)Nc2cccc(C(F)(F)F)c2)cc1,-1%,-7%,-4%,-46%,nt,nt,nt,nt,nt
Cc1c(Cl)cccc1NC(=O)c1ncn[nH]1,-23%,2%,-6%,-13%,nt,nt,nt,nt,nt
CCOc1ccccc1Nc1ccc2cc(S(=O)(=O)N3CCCCC3)ccc2n1,nt,29%,1%,nt,nt,nt,nt,nt,nt
COc1ccc(CN2CCN(Cc3ccco3)CC2)c(OC)c1,13µM*,-12%,-6%,-14%,?,-2%,-1%,4%,5%
CCOC1C(=O)NC(=O)N1Cc1ccccc1 (stereo unspecified),28µM*,-3%,-11%,-10%,11%,-7%,13%,10%,5%
O=c1[nH]c(=S)[nH]c2sccc12,7.1µM*,34%,10%,-12%,-6%[38.3 µM],-6%,-12%,-15%,-9%
CC(=O)c1sc(NC(=O)CN2C(=O)C3CCCCC3C2=O)nc1-c1ccccc1 (stereo unspecified),nt,-21%,0%,-7%,nt,nt,nt,nt,nt
CCc1cc(C(=O)Cc2cnn(-c3ccccc3)c2)c(O)cc1O,-2%,-8%,-1%,-51%,nt,nt,nt,nt,nt
S=C(Nc1ccccc1)c1ccccn1,3.2µM*!,-6%,-4%,-25%,-14%[38.3 µM],20µM*,-8%,-8%,-10%
CCOc1ccc(OCC)c(NC(=O)CN2CCN(CC(=O)NC(C)C)CC2)c1,32µM*,-2%,-9%,16%,25%,-12%,-1%,2%,8%
O=C(O)CC/C(=N/Nc1ncc(C(F)(F)F)cc1Cl)C(=O)O,11µM*,nt,0%,-25%,16µM*,-5%,1%,10%,10%
c1cc2c(cc1NC1CCCCCC1)OCO2,25µM*,?,1%,-34%,98%,-6%,7.1µM*,?,-30%
O=C1CC(N2CCN(C3CC(=O)N(CCc4ccccc4)C3=O)CC2)C(=O)N1CCc1ccccc1 (stereo unspecified),3%,-2%,-7%,146%,nt,nt,nt,nt,nt
Cc1cc(NC(=O)CSc2c(C)[nH]c3ccccc23)no1,4%,4%,?,-23%,nt,nt,nt,nt,nt
O=C(N/N=C/c1cc(Br)ccc1OC(=O)c1ccc(Br)cc1)c1ccncc1,nt,0%,-3%,-24%,nt,nt,nt,nt,nt
C=CCn1c(SCC(=O)N2c3ccccc3Sc3ccccc32)nnc1-c1ccco1,-1%,?,-4%,31%,nt,nt,nt,nt,nt
O=C(NC(=S)Nc1cccnc1)c1ccccc1,13µM*,22µM*,-5%,-9%,-19%,6%,1%,11%,7%
COc1cc(C(=O)NC(=S)Nc2nccs2)cc(OC)c1OC,14µM*,-1%,3%,-19%,?,-1%,-4%,13%,-6%
N#Cc1ccsc1NC(=O)c1ccccn1,20µM*,0%,-11%,-10%,10µM*,-8%,-11%,-2%,-6%
SMILES,Giardia FBPA inh-1,Sm TGR inh,AmpC detergent,AmpC inh no detg,Giardia growth,Mammal cell tox,Giardia FBPA inh-2,Rabbit FBPA inh,GAPDH counter
COc1ccc(/C=N/NC2=NS(=O)(=O)c3ccccc32)cc1OC(C)=O,3.5µM*,-2%,-1%,-11%,12%[38.3 µM],-4%,?,7%,3%
O=C(CSc1nnc(-c2ccncc2)n1Cc1ccccc1)NC1CCCCC1,11%,7%,-14%,5%,nt,nt,nt,nt,nt
CC1=CC(C)(C)Nc2ccc(C)cc21,-29%,-5%,1%,-14%,nt,nt,nt,nt,nt
CCSc1nnc2c(n1)OC=Nc1ccc(Br)cc1-2,4%,0%,0%,-17%,nt,nt,nt,nt,nt
CC(CN1CCCC1)OC(=O)c1ccc(Cl)cc1Cl (stereo unspecified),16µM*,0%,-6%,-10%,18%,-10%,0%,-1%,-19%
O=[N+]([O-])c1cc(F)c2cccnc2c1O,20µM*,3.2µM*,-7%,9%,?,-19%,?,?,32µM*
CCOC(=O)c1ccc(N2C(=O)CC(N3CCOCC3)C2=O)cc1 (stereo unspecified),3%,?,-9%,-4%,nt,nt,nt,nt,nt

# Compound activity (PubChem BioAssay)
